Results filed as inconclusive are left out. Calls of active or inactive are those of the source. Calls come from the whole dose curve; as a rule, active = well fitted curve in the direction sought with a large enough effect; inconclusive = small, poorly fitted or top-dose-only effect, or another doubt; inactive = no such curve, though single readings can be large; an effect the other way counts as inactive or inconclusive.
What was measured:
[1] = target: Glutathione peroxidase 1 (Homo sapiens) (UniProt P07203); assay: Primary qHTS Assay for Inhibitors of Recombinant Selenoprotein Glutathione Peroxidase 1 (GPX1) (AID 1845191); note: nearly all actives have a fitted effect of over 65% in size; for activity, negative = inhibition: % is set by controls: 0 for no effect and ±100 for the full control effect
How it was run: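 10 nM GPX1 + cpd, 30 min RT; start w/ 1 mM GSH, 0.5 mM cumene hydroperoxide, 0.5 mM NADPH, 100 nM GR, 0.01% BSA; buffer 50 mM Tris-HCl pH 7.5, 2 mM EDTA, 150 mM NaCl; Fl 340/450, 0 & 15 min.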

[2] = target: Phospholipid hydroperoxide glutathione peroxidase GPX4 (Homo sapiens) (UniProt P36969); assay: Primary qHTS Assay for Inhibitors of Recombinant Selenoprotein Glutathione Peroxidase 4 (GPX4) (AID 1845192); note: nearly all actives have a fitted effect of over 65% in size; for activity change, negative = inhibition: series mostly up to about 50 µM; % is set by controls: 0 for no effect and ±100 for the full control effect
How it was run: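 NADPH consumption, followed by fluorescence at 340/450 nm between 0 and 15 min, reports GPX4 activity via coupled glutathione reductase (100 nM). Enzyme 200 nM was pre-exposed to compound 30 min; 0.5 mM cumene hydroperoxide and 1 mM GSH served as substrates.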

[3] = target: Luciferin 4-monooxygenase (Photinus pyralis) (UniProt P08659); assay: Primary firefly luciferase (FLuc) qHTS assay for identification of artifact compounds. (AID 1845220); note: nearly all actives have a fitted effect of over 60% in size;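 for activity change, negative = inhibition: series mostly up to about 54 µM; plate controls were DMSO vehicle for no effect and no enzyme for full effect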
How it was run: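 Compounds sat 15 min at room temperature with 10 uM luciferin and 10 uM ATP (pH 7.6 Tris acetate). Firefly luciferase (10 nM final) was then added, and luminescence was read 5 min later. Data normalized to no-enzyme and DMSO controls were Hill-fitted.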

[4] = Primary fluorescence-based thiol-reactive (MSTI) qHTS assay for identification of artifact compounds. (AID 1845221); note: nearly all actives have a fitted effect of over 65% in size; note: potency is the fitted concentration of half-maximal effect;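 for activity change, negative = thiol reactive: series mostly up to about 54 µM; thiol-reactive compounds lower the probe fluorescence signal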
How it was run: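 Probe: MSTI 4 uM, PBS pH 7.4, 2% DMSO. Incubation 1 h, RT, light-protected. Readout fluorescence 525/598 nm.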

[5] = tested on: Nanoluciferase (engineered Oplophorus gracilirostris luciferase); assay: Primary Nanoluciferase (NLuc) qHTS assay for identification of artifact compounds. (AID 1845222);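 note: series mostly up to about 54 µM; 0% = DMSO and -100% = no enzyme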
How it was run: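 Luminescence from secreted NLuc (filtered, 1:55-diluted S16 cell medium) read 5 min after Nano-Glo substrate; compounds preincubated 15 min, RT. Hill fits of inhibition normalized to DMSO and no-enzyme.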

[6] = Primary redox qHTS assay for identification of artifact compounds. (AID 1845223);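 note: 0% = DMSO and 100% = reference compound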
How it was run: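 Amplex Red (25 uM) and HRP (250 mU/mL) in HBSS, with compounds for 15 min, then 250 uM DTT for 30 min, room temperature, dark. Fluorescence 525/598 nm read; normalized to DMSO and 10 uM DA3003; Hill fit.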

Chain of Phospholipid hydroperoxide glutathione peroxidase GPX4 (Homo sapiens) (P36969 whole entry, looked up): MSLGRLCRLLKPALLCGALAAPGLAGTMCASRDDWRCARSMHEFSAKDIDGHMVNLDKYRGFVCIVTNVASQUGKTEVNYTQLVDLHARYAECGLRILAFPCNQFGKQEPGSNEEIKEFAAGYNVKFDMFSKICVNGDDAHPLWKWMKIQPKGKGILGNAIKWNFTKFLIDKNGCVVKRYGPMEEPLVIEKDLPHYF
Chain of Glutathione peroxidase 1 (Homo sapiens) (P07203 whole entry, looked up): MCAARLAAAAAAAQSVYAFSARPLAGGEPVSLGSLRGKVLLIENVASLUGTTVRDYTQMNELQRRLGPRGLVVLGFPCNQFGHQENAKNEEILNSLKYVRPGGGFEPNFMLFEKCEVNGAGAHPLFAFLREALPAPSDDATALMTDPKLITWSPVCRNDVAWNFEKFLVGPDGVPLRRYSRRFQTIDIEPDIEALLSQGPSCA

C[C@@H](N[C@H]1CCCC[C@@H]1NC(=O)c1ccc(Cl)cc1)c1cccc2ccccc12
inactive: Potency [1] | Potency [2] | Potency [3] | Potency [4] | Potency [5] | Potency [6]

C=C1C(=O)O[C@@H]2C3C(=C(C)[C@@H](O)[C@@H](OC(=O)/C(=C/C)COC(C)=O)[C@@H]12)C(=O)[C@H]1O[C@@]31C (some centres not stated)
inactive: Potency [1] | Potency [2] | Potency [3] | Potency [4] | Potency [5] | Potency [6]

Nc1nc(OCc2cc(Br)cs2)c2[nH]cnc2n1
inactive: Potency [1] | Potency [2] | Potency [3] | Potency [4] | Potency [5] | Potency [6]

NC(=O)c1nc(Nc2ccccc2)sc1NC(=O)C1CCCCC1
inactive: Potency [1] | Potency [2] | Potency [3] | Potency [5] | Potency [6]
active: Potency [4] 1680 nM

C[C@@H]1CCCN1CCc1cc2cc(-c3ccc(C#N)cc3)ccc2o1
inactive: Potency [1] | Potency [2] | Potency [3] | Potency [4] | Potency [5] | Potency [6]

CCN(CCNC(=O)Nc1ccccc1Br)c1cccc(C)c1
active: Potency [4] 2670 nM
inactive: Potency [1] | Potency [2] | Potency [3] | Potency [5] | Potency [6]

CCOC(=O)C1(CCOc2ccccc2)CCN(Cc2ccc(O)c(Cl)c2)CC1
inactive: Potency [1] | Potency [2] | Potency [3] | Potency [4] | Potency [5] | Potency [6]

CCCN(CCc1ccsc1)C1CCc2c(O)cccc2C1 (configuration not stated)
inactive: Potency [1] | Potency [2] | Potency [3] | Potency [4] | Potency [5] | Potency [6]

CO[C@H]1[C@@H](O)[C@H](O[C@H]2CC[C@@]3(C)C(CCC4C3CC[C@]35COC6(COC(=O)C6)C3CCC45O)C2)O[C@@H](C)[C@@H]1OC1OC(CO)C(OC2OC(CO)C(O)C(O)C2O)C(O)C1O (some centres not stated)
inactive: Potency [1] | Potency [2] | activity change, negative = inhibition [3] -4.26% [at 11.6 µM] | activity change, negative = thiol reactive [4] 77.5% [at 11.5 µM] | activity, negative = inhibition [5] -0.128% [at 11.6 µM] | redox activity (% of DA3003) [6] -0.0298% [at 11.5 µM]

CCN1CCN(Cc2ccc(NC(=O)c3ccc(C)c(Oc4ncnc5[nH]c(C)cc45)c3)cc2C(F)(F)F)CC1
inactive: Potency [1] | Potency [2] | Potency [3] | Potency [4] | Potency [5] | Potency [6]

C/C=C(\C)C(=O)OC1C=C(C)CC(OC(=O)c2ccc(O)cc2)C2C1(C)CCC2(O)C(C)C (configuration not stated)
inactive: Potency [1] | Potency [2] | Potency [3] | Potency [4] | Potency [5] | Potency [6]

CCOc1cc(C(C)(C)C)ccc1C1=N[C@@](C)(c2ccc(Cl)cc2)[C@@](C)(c2ccc(Cl)cc2)N1C(=O)N1CCN(CC(=O)N2CCOCC2)CC1
inactive: Potency [1] | Potency [2] | Potency [3] | Potency [4] | Potency [5] | Potency [6]

CC1(C)CN(C(=O)c2ccc(-c3cccc4nc(NC(=O)C5CC5)nn34)cc2)C1
inactive: Potency [1] | Potency [2] | Potency [3] | Potency [4] | Potency [5] | Potency [6]

CC(=O)O[C@H]1CC2C(COC(=O)CC(C)C)=CO[C@@H](OC(=O)CC(C)C)C2[C@]12CO2 (some centres not stated)
inactive: Potency [1] | Potency [2] | Potency [3] | Potency [4] | Potency [5] | Potency [6]

O=C(NCCO)c1cccc(-c2cc(Nc3ccc(OC(F)(F)F)cc3)ncn2)c1
inactive: Potency [1] | Potency [2] | Potency [3] | Potency [4] | Potency [5] | Potency [6]

C=CC(=O)Nc1cc(-n2c(=O)ccc3cnc4ccc(-c5ccc(NS(C)(=O)=O)cc5)cc4c32)ccc1C
inactive: Potency [1] | Potency [2] | Potency [3] | Potency [4] | Potency [5] | Potency [6]

Cc1ccc(-c2ncc[nH]2)cc1NC(=O)c1ccc(OCc2ccccn2)cc1
inactive: Potency [1] | Potency [2] | Potency [3] | Potency [4] | Potency [5] | Potency [6]

C=CCC1=C[C@]2(OC)[C@H](C)[C@@H](c3ccc4c(c3)OCO4)O[C@]2(OC)CC1=O
inactive: Potency [1] | Potency [2] | Potency [3] | Potency [4] | Potency [5] | Potency [6]

O=C(Nc1ccc(Cl)cc1)c1ccccc1NCc1ccncc1
inactive: Potency [1] | Potency [2] | Potency [3] | Potency [4] | Potency [5] | Potency [6]

O=C(O)C1=CO[C@@H](O[C@@H]2O[C@H](CO)[C@@H](O)[C@H](O)[C@H]2O)[C@@H]2C(CO)=CC[C@H]12
inactive: Potency [1] | Potency [2] | Potency [3] | Potency [4] | Potency [5] | Potency [6]

CC(=O)NC[C@H]1CN(c2ccc(N3CCSCC3)c(F)c2)C(=O)O1
inactive: Potency [1] | Potency [2] | Potency [3] | Potency [4] | Potency [5] | Potency [6]

COc1cc(C(=O)NCC2(N(C)C)CCCC2)cc(OC)c1OCc1ccccc1
inactive: Potency [1] | Potency [2] | Potency [3] | Potency [4] | Potency [5] | Potency [6]

From PubChem BioAssay (NCATS)
